FBW7 act = FBW7 E3 ligase activators, primary screen, biochemical, AlphaScreen, human | AlphaScreen FBW7–phospho-cyclin E peptide binding, activator screen | normalized activity (activation), % at 26.1 µM | 650,000 compounds, 0.13% hits | AID 1259310, 2017; in the data active means normalized activity above about 1.9%;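 further: purified mutant Fbw7 with reduced substrate affinity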
MITF inh = MITF inhibitors, primary screen, biochemical, AlphaScreen, human; Microphthalmia-associated transcription factor (Homo sapiens), O75030; AlphaScreen MITF homodimerization, bead proximity signal; inhibition, % at 2.6 µM; 650,000 compounds, 0.91% hits; AID 1259374, 2018; in the data active means inhibition above about 50%;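 further: 0% = vehicle wells with protein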
GPR151 ag = activators of human GPR151, primary screen, cell-based, PathHunter beta-arrestin, luminescence; G-protein coupled receptor 151 (Homo sapiens), Q8TDV0; PathHunter beta-arrestin GPR151 cells; activation, % at 11.2 µM; 650,000 compounds, 1% hits; AID 1508602, 2020; in the data active means activation above about 4.9%;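 further: 0% = median of compound wells and 100% = cells with positive control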
TEAD-YAP inh = TEAD-YAP interaction inhibition, primary screen, TEAD-YAP interaction inhibitor project, luminescence, HEK-TIYL cells. TEAD-Gal4/YAP UAS-luciferase luminescence. inhibition, % at 9.12 µM. 640,000 compounds, 1.4% hits. AID 1259422, 2018; in the data active means inhibition above about 32%;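 further: 0% = median of test compound wells and 100% = reference inhibitor wells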
GPR151 confirm = GPR151 activators, triplicate retest, confirmation, cell-based, PathHunter beta-arrestin, luminescence. 6,700 tested, under 10 active. shares compounds with GPR151 ag. activation, % at 11.2 µM. GPR151 PathHunter beta-arrestin cells, 90 min; % of EA-reagent control over plate median. AID 1508609, 2020;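 active means mean percent activation across replicates above the confirmation screen cutoff of 4.91%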
GPR119 ag = GPR119 activators in beta-arrestin cells, counter-screen for GPR151 activator project, cell-based, PathHunter beta-arrestin, luminescence, triplicate | AID 1508611, 2020 | shares compounds with GPR151 ag | activation, % at 11.2 µM | 6,700 compounds, 0.3% hits | 90 min; 0 = compound-well median, 100 = enzyme-acceptor control;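 active means mean percent activation in the counterscreen above 29.09%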;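 further: counterscreen on off-target GPR119 to flag nonselective hits from the GPR151 activator screen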
Target sequence (Q8TDV5 whole entry, looked up): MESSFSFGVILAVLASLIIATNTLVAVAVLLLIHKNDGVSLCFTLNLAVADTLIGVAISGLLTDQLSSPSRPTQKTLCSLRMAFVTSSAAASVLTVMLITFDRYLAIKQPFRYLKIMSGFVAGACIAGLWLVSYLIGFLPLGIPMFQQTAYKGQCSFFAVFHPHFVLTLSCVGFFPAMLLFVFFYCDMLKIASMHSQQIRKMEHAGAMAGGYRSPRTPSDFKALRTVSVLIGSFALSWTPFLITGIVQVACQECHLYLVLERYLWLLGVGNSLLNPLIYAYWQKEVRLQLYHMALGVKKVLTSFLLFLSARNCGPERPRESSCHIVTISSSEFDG
* hit, by the source's call; . = no result shown. A selection: hits, their analogues and other compounds. The true share with any hit is near 3.5%.

SMILES	FBW7 act	MITF inh	GPR151 ag	TEAD-YAP inh	GPR151 confirm	GPR119 ag
CCCCOc1ccc(C(=O)Nc2sc(C)c(C)c2C#N)cc1	0	-2	8.3*	-6	-1	8
O=c1[nH]c2ccc(S(=O)(=O)N3CCN(c4ccccn4)CC3)cc2s1	0	-5	5.1*	-13	0	6
Cc1ccc(Nc2nc(N3CCOCC3)nc3c2cnn3C)c(C)c1	0	2	5.4*	-2	0	4
O=c1[nH]c2ccccc2n1CCN1CCOCC1	0	-4	1	3	.	.
CCC(C)c1ccccc1NS(=O)(=O)Cc1ccccc1 (stereo not given)	0	-2	5.8*	5	0	-8
COC(=O)CCSc1ccc(S(=O)(=O)N2CCCC2)cc1[N+](=O)[O-]	0	2	0	0	.	.
COC(=O)C1C(=O)NC(SCC#N)=C(C#N)C1c1ccccc1Cl (stereo not given)	0	25	-1	1	.	.
Cc1ccc(C(=O)N2CCCc3ccccc32)cc1C	0	4	-1	-12	.	.
COc1cc(OC)c(CN2CCC(CO)(CCOc3ccccc3)CC2)c(OC)c1	0	9	5.4*	11	-1	-12
COC(=O)c1ccccc1NC(=O)COc1ccc(F)cc1	0	0	-2	3	.	.
O=C(CN1CCN(S(=O)(=O)c2ccc(Cl)cc2)CC1)c1ccc(F)cc1	0	-7	15*	-6	-1	-6
COCCNC(=O)c1ccc(CN2CCC(Cc3ccccc3)CC2)cc1	0	-16	5.0*	11	0	1
O=C(OC(C(=O)NC1CCCC1)c1ccccc1)c1ccno1 (stereo not given)	0	3	-1	6	.	.
CC(=O)c1ccc(S(=O)(=O)NCCc2cn3ccc(C)cc3n2)cc1	0	5	5.0*	-4	1	10
Cn1c2c(c(=O)[nH]c1=O)C(c1ccc(Cl)cc1)C1=C(COC1=O)N2 (stereo not given)	0	8	-1	7	.	.
Cn1nccc1Nc1ccc(N2CCC(C(=O)NCc3cccc(C(F)(F)F)c3)CC2)nn1	0	-3	5.2*	11	1	1
Cc1cccn2c(=O)c(C=NCc3ccccc3)c(NCc3ccccc3)nc12	1	6	-1	-6	.	.
COC(=O)c1c(NC(=O)Cn2nc([N+](=O)[O-])c(Br)c2C)sc2c1CCC(C(C)(C)C)C2 (stereo not given)	0	-5	1	5	.	.
COc1ccc(Oc2nc(C)cc(C)n2)cc1	1	4	-2	-10	.	.
COc1cc([N+](=O)[O-])ccc1NC(=O)N1CC(C)OC(C)C1 (stereo not given)	0	-20	7.0*	5	0	1
Brc1ccc(SCCc2ccncc2)cc1	1	22	12*	2	-1	-14
FC(F)(F)c1ccc(Cn2cnc3c(NC4CC4)nc(-c4csc5ccccc45)nc32)cc1	0	4	1	-6	.	.
Cc1cc(NC(=O)Cc2ccc(F)cc2)ccc1N1CCCC1=O	0	17	5.0*	1	0	0
COC(=O)c1ccc(Nc2nc(C)c([N+](=O)[O-])c(Nc3ccc(C(=O)OC)cc3)n2)cc1	0	9	13*	3	0	5
CCCCOc1ccc(C(=O)N/C(=C/c2ccc([N+](=O)[O-])cc2)C(N)=O)cc1	0	1	0	6	.	.
SMILES	FBW7 act	MITF inh	GPR151 ag	TEAD-YAP inh	GPR151 confirm	GPR119 ag
CN(Cc1ccccc1)C(=O)COC(=O)/C=C/c1ccco1	0	11	-1	-5	.	.
CCCOC(=O)C1=C(C)NC2=C(C(=O)CC(c3ccc(OC)c(OC)c3)C2)C1c1ccc(Cl)cc1Cl (stereo not given)	0	12	-1	4	.	.
CCCOc1ccc(NC(=O)CC2C(=O)N(c3ccc(Cl)cc3)C(=S)N2Cc2cccnc2)cc1 (stereo not given)	0	10	0	-3	.	.
COc1ccc2c(CC(=O)OCc3c(C)noc3C)coc2c1	0	0	5.1*	9	-2	-10
FC(F)(F)c1nnc2c3ccccc3c(NC3CC3)nn12	0	6	7.3*	1	0	8
CC1c2cccn2CCN1S(=O)(=O)c1ccccc1Cl (stereo not given)	0	10	5.9*	6	0	4
O=C(COc1ccccc1)Nc1nnc(-c2ccccc2)o1	0	13	6.0*	-5	-1	-3
CCCCC(C(=O)O)N1C(=O)/C(=C\c2ccco2)SC1=S (stereo not given)	0	28	0	-2	.	.
COc1cccc(/C=N\NC(=O)c2cc(C(C)(C)C)[nH]n2)c1O	-1	22	5.8*	69*	1	4
CC(=O)O[C@H]1CCC2(C)C3=C(CCC2C1(C)C)[C@]1(C)CCC(C(C)CCC=C(C)C)[C@@]1(C)CC3 (stereo not given in full)	0	12	3	-12	.	.
CCOC(=O)C1=C(C)N=c2s/c(=C\c3ccc(-c4ccccc4[N+](=O)[O-])o3)c(=O)n2C1c1ccc(C(C)C)cc1 (stereo not given)	0	0	-1	-2	.	.
FC(F)(F)c1ccc(Cn2cnc3c(NCCOc4ccccc4)nc(N4CCN(Cc5ccc6c(c5)OCO6)CC4)nc32)cc1	1	17	-2	-8	.	.
CCCCN(CC)C(=O)c1c[nH]c2ccc(S(=O)(=O)N(C)c3ccc(Cl)cc3F)cc2c1=O	0	0	8.3*	6	0	-11
Cc1ccc(C2=CC(c3ccc(C)cc3)n3c(nc4ccccc43)N2)cc1 (stereo not given)	0	1	1	-43	.	.
c1ccc(-c2nc(NCCN3CCOCC3)c3ncn(-c4ccccc4)c3n2)cc1	0	16	0	28	.	.
CCC(C)(C(=O)NC1CCCC1)N(Cc1ccco1)C(=O)CNC(C)=O (stereo not given)	0	3	0	3	.	.
CCC(C)NC(=O)C1=C(C)C(=O)OC12CCCCC2 (stereo not given)	0	3	12*	1	-1	-6
O=C(CN1C(=O)CCC1=O)Nc1ccc(Cl)c(C(F)(F)F)c1	0	1	6.6*	-5	0	6
Cc1ccccc1NC(=S)NCc1cccnc1	0	5	8.3*	10	1	2
CC12CCC(C(=O)Nc3ccccc3C(F)(F)F)(C(=O)C1=O)C2(C)C (stereo not given)	0	-19	6.1*	0	0	4
CC(=O)C1=C(O)C(=O)N(CCCN2CCOCC2)C1c1ccc(C)cc1 (stereo not given)	1	6	2	3	.	.
COCC(=O)NCC1CCC2(CCN(Cc3ccc4cccnc4c3)CC2)O1 (stereo not given)	0	-8	1	12	.	.
COc1cc(/C=C2\SC(NC(C)=O)=NC2=O)cc(Br)c1OC(C)=O	0	11	7.4*	4	1	-7
COc1ccc(Nc2nc(C)cc(C)n2)c(OC)c1	0	12	0	3	.	.
